Each structure is given as a SMILES string. Inconclusive results are not listed. Some structures have more than one record in an assay (separate samples or runs), and their calls can disagree. Active and inactive are the calls of the source. Unless noted, calls come from the whole dose curve; as a rule, active = well fitted curve in the direction sought with a large enough effect in the repeat runs; inconclusive = weak or mixed curves; inactive = no such curve, though single readings can be large; an effect the other way counts as inactive or inconclusive.

Experiment [1] in a line: qHTS assay to identify small molecule antagonists of the estrogen related receptor (ERR) signaling pathway from Tox21 library - cell viability counter screen (AID 1224834). Note: nearly all actives have a fitted effect of over 30% in size. An outline of the steps:
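Compounds in DMSO were pinned onto ERR cells that had been incubated for 6 h, and the plates were held at 37 C for 17.5 h. CellTiter-Fluor reagent was then added and fluorescence was measured after 30 min.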

Experiment [2] deals with Luciferin 4-monooxygenase (Photinus pyralis) (UniProt P08659). The experiment is described as follows: qHTS assay to identify small molecule inhibitors of firefly luciferase (AID 1224835). For activity change, negative = inhibition: series mostly up to about 120 µM. Note: nearly all actives have a fitted effect of over 25% in size. An outline of the steps: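 Quantitative HTS format; KM concentrations of both substrates. Purified P. pyralis FLuc activity quantified from luminescence images.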
Sequence of Luciferin 4-monooxygenase (Photinus pyralis) (P08659 whole entry, looked up): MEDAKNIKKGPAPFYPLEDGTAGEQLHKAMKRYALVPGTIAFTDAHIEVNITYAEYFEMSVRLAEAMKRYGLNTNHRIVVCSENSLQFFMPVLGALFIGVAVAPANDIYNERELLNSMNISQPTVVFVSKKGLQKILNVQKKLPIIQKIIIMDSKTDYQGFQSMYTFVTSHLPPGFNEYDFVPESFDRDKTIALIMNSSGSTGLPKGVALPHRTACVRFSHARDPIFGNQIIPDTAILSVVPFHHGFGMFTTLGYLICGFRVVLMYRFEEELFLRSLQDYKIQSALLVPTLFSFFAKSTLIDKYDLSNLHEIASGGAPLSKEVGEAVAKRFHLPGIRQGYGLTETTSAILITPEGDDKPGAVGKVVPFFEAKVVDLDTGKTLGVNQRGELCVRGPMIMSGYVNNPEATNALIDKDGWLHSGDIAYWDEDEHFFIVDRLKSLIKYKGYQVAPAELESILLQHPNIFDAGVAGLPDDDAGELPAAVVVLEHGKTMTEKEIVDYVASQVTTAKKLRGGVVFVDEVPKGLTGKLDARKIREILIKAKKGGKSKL
A short description of experiment [3]: qHTS assay to identify small molecule antagonists of the constitutive androstane receptor (CAR) signaling pathway - cell viability counter screen (AID 1224837). For activity change, negative = cytotoxicity: series mostly up to about 92 µM. Note: nearly all actives have a fitted effect of over 45% in size. An outline of the steps:
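Cells are seeded, rested 4 hr at 37 C/5% CO2, dosed with compound (15-point series) and 50 nM CITCO, incubated a further 23 hr, and then CellTiter-Fluor reagent is added before fluorescence is read. The line is HepG2 with stable hCAR and CYP2B6-2.2kb.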

Experiment [4] is described as follows: qHTS assay to identify small molecule antagonists of the estrogen related receptor signaling pathway with the pleiotropic PPARgamma coactivator (PGC) from Tox21 10K library - cell viability counter screen (AID 1224840; active = well fitted cell-killing curve with a large enough effect in the repeat runs, not every such curve was filed as active; note: nearly all actives have a fitted effect of over 40% in size). An outline of the steps:
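Cell viability is measured by CellTiter-Fluor fluorescence in PGC/ERR cells that receive compounds after a 6-hour attachment period and are then incubated 17.5 hours at 37 C.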

The nature of experiment [5]: qHTS assay to identify small molecule antagonists of the estrogen related receptor signaling pathway with the pleiotropic PPARgamma coactivator (PGC) from Tox21 10K library (AID 1224841; call rule not given here; note: actives are mostly falling curves and most rising ones were filed inactive; nearly all actives have a fitted effect of over 50% in size). An outline of the steps:
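Cells stably carrying the PGC/ERR reporter, seeded at 2,000 per well, received pin-transferred compounds 6 h post-plating. Exposure lasted 18 h at 37 C. Signal: One-Glo luminescence.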

Experiment [6] can be described thus: qHTS assay to identify small molecule agonists of the estrogen related receptor signaling pathway with the pleiotropic PPARgamma coactivator (PGC) from Tox21 10K library (AID 1224842). Note: nearly all actives have a fitted effect of over 15% in size. An outline of the steps:
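PGC/ERR reporter cells (NTP line) were seeded 2,000 per well, rested 6 h at 37 C/5% CO2, then pin-dosed with compounds in DMSO for 18 h at 37 C; luciferase read by One-Glo luminescence after 30 min at room temperature.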

Experiment [7] is described as follows: qHTS assay to identify small molecule agonists of the constitutive androstane receptor (CAR) signaling pathway - cell viability counter screen (AID 1224836). For viability change, negative = cytotoxic: series mostly up to about 92 µM. Note: nearly all actives have a fitted effect of over 45% in size. An outline of the steps:
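23 h treatment, 37 C, 5% CO2. Cell line: HepG2 stably expressing hCAR with a CYP2B6-2.2kb construct. Co-treatment: PK11195, 0.75 uM final. Read-out: CellTiter-Fluor fluorescence intensity.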

Experiment [8] deals with Nuclear receptor subfamily 1 group I member 3 (Homo sapiens) (UniProt Q14994). The experiment is described as follows: qHTS assay to identify small molecule antagonists of the constitutive androstane receptor (CAR) signaling pathway (AID 1224838).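 Note: HepG2 cells stably expressing hCAR with CYP2B6 luciferase reporter stimulated by CITCO; nearly all actives have a fitted effect of over 40% in size.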 An outline of the steps:
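Luminescence from a CYP2B6-2.2kb promoter reporter in hCAR-expressing HepG2 cells reflects CAR signaling. Cells received compounds at 15 concentrations and 50 nM CITCO (final), then incubated 24 h at 37 C/5% CO2.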

For experiment [9] the target is unchanged. Description: qHTS assay to identify small molecule agonists of the constitutive androstane receptor (CAR) signaling pathway (AID 1224839).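 For activation: HepG2 cells stably carrying human CAR and a CYP2B6 luciferase reporter; series mostly up to about 92 µM.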 Note: nearly all actives have a fitted effect of over 15% in size. An outline of the steps: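 Compounds tested at 15 concentrations on HepG2 cells stably harbouring hCAR and CYP2B6-2.2kb reporter constructs, co-treated with PK11195 (0.75 uM final), 24 h at 37 C; luminescent reporter signal quantified.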
% is set by controls: 0 for no effect and ±100 for the full control effect; potency is the fitted concentration of half-maximal effect.

Sequence of Nuclear receptor subfamily 1 group I member 3 (Homo sapiens) (Q14994 whole entry, looked up): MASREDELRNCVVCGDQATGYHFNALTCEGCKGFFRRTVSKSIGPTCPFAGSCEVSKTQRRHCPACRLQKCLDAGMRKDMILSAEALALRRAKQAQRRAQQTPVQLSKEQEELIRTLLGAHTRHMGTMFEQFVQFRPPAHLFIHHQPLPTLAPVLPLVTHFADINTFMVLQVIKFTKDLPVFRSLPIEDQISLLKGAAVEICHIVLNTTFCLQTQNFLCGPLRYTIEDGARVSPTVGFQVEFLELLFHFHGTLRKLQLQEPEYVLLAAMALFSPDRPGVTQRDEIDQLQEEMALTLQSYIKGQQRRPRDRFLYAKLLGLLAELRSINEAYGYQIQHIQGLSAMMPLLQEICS

Consider `Brc1ccc(Oc2ccccc2)cc1`, for which the Potency entry in experiment [1], in experiment [2], in [3], in experiment [4] and in [5] was “inactive” in each case. For the same compound, in [6], the Potency was 885 nM (active) and inactive.
On to `C[N+](C)(C)CCCl`, for which the Potency entry in [1], in experiment [2], in experiment [7], in experiment [3], in [4] and in experiment [5] was “inactive” in each case. For the same compound, the Potency entry in experiment [6] is “inactive”.
Turning to `Clc1cccc(SC2CCNCC2)n1`, the Potency result in [1], in [2], in experiment [7], in experiment [3], in experiment [4] and in experiment [5] was “inactive” in each case. The Potency entry in experiment [6] was “inactive”.
In the case of `BrCC(Br)C1CCC(Br)C(Br)C1` (stereo not given), the Potency result in [1], in experiment [2], in experiment [3] and in experiment [8] was “inactive” in each case.
For `Cc1c(F)c(F)c(COC(=O)C2C(/C=C(\Cl)C(F)(F)F)C2(C)C)c(F)c1F` (stereo not given), the Potency result in [1], in experiment [2], in experiment [3] and in [4] was “inactive” in each case.
Regarding `COC(N)=O`, the Potency entry in [1], in [2], in experiment [3], in [8] and in experiment [9] was “inactive” each time.
Consider `Cc1cc(=O)[nH]o1`, for which the Potency result in [1], in [2], in experiment [3] and in [4] was “inactive” throughout.
On to `COP(=S)(Oc1cc(Cl)c(Br)cc1Cl)c1ccccc1` (stereo not given), for which the Potency entry in [1], in experiment [2], in experiment [3], in experiment [8] and in [6] was “inactive” throughout. Moreover, the figures for the Potency in experiment [9] and in experiment [5] were 30.6 µM (active) and 54.5 µM (active), respectively.
On to `CC(C)(CCl)C(=O)Cl`, for which the Potency result in experiment [1], in experiment [2], in experiment [3], in experiment [8], in [9] and in experiment [4] was “inactive” throughout.
As for `O=Cc1ccc(Cl)cc1Cl`, the Potency result in experiment [1], in experiment [2], in experiment [7], in [3], in experiment [5] and in experiment [6] was “inactive” in each case.
Regarding `CO[C@@H]1[C@H](OC(=O)NC(=O)CCl)CC[C@]2(CO2)[C@H]1[C@@]1(C)O[C@@H]1CC=C(C)C`, the viability change, negative = cytotoxic in experiment [1] was -3.88% [at 19 µM] (inactive). Also, the activity change, negative = inhibition in [2] is 2.04% [at 23.6 µM] (inactive). Besides, in [3], the activity change, negative = cytotoxicity was -18.3% [at 19 µM] (inactive). In addition, the activation in experiment [9] is -1.38% [at 19 µM] (inactive); in [6] it was -7.49% [at 19 µM] (inactive).
Regarding `CCOC(=O)[C@]1(c2ccccc2)Oc2ccccc2[C@@H]1N`, the Potency entry in experiment [1], in [2] and in [9] was “inactive” throughout.
Turning to `CCCCN=C=O`, the Potency entry in [1], in experiment [2], in experiment [7], in experiment [3], in [4] and in experiment [5] was “inactive” throughout. Further, the Potency entry in experiment [6] was “inactive”.
Regarding `Cc1ccc(-c2c(Cl)nc(C#N)n2S(=O)(=O)N(C)C)cc1`, the figures for the Potency in [1], in [2] and in experiment [4] were 54.4 µM (active), 35.6 µM (active) and 61.1 µM (active), respectively. In addition, the Potency result in experiment [9] was “inactive”.
Turning to `CO/N=C(/C(=O)OC)c1ccccc1COc1ccccc1C`, the Potency result in experiment [1], in experiment [2], in [3], in experiment [8] and in [6] was “inactive” each time. Besides, the Potency in experiment [9] is 7.7 µM (active).
Take `O=[Se]=O`: the Potency entry in [1], in [2], in [9] and in [6] was “inactive” throughout. For the same compound, the Potency is 21.5 µM (active) in experiment [3], 27.1 µM (active) in experiment [8], 17.1 µM (active) in experiment [4] and 13.6 µM (active) in experiment [5].
On to `CCOP(=O)(OCC)SCCSCC`, for which the Potency result in [1], in experiment [2], in experiment [7], in [3], in experiment [5] and in experiment [6] was “inactive” throughout.
For the compound `C#CCOC(C(=O)OCCN(C)C)(c1ccccc1)c1ccccc1`, the Potency result in experiment [1], in [2], in [3], in experiment [8] and in experiment [4] was “inactive” in each case.
Turning to `CC1(C)[C@H](C=C(Cl)Cl)[C@@H]1C(=O)O[C@@H](C#N)c1cccc(Oc2ccccc2)c1`, the Potency result in experiment [1], in [2], in experiment [3], in experiment [8] and in [4] was “inactive” throughout.
Consider `O=C(Nc1ccccc1)Nc1ccnc(Cl)c1`, for which the Potency in experiment [1] was 43.3 µM (active); in experiment [2], 15.9 µM (active); in experiment [7] it was 48.6 µM (active); in experiment [4] it was 61.1 µM (active). Moreover, the Potency result in experiment [6] is “inactive”.
On to `S=C=NCc1ccccc1`, for which the Potency entry in experiment [1], in [2], in experiment [7], in [9], in experiment [4] and in experiment [5] was “inactive” throughout. The Potency entry in experiment [6] was “inactive”.
Take `O=C(N[C@H](c1ccccc1)[C@@H]1CN2CCC1CC2)c1c(Cl)ccc(C(F)(F)F)c1Cl`: the Potency in experiment [1] was 49.3 µM (active); in experiment [8], 13.9 µM (active); in [5] it was 31.1 µM (active). Besides, the Potency result in experiment [2], in [9] and in experiment [6] was “inactive” in each case.
As to `CN1C(=O)C(O)N=C(c2ccccc2)c2cc(Cl)ccc21` (stereo not given), the Potency entry in experiment [1], in [7], in [3], in [4], in experiment [5] and in experiment [6] was “inactive” throughout.
On to `CC1C(=O)C[C@]2(C(C)C)C[C@H]12` (stereo not given in full), for which the Potency result in [1], in experiment [7], in experiment [3] and in experiment [4] was “inactive” in each case.
For `COc1cc(Cl)c(OC)cc1Cl`, the Potency result in experiment [1], in [7], in [3], in experiment [4], in experiment [5] and in [6] was “inactive” in each case.
`ClP(Cl)(Cl)(Cl)Cl`: the Potency result in [1], in experiment [7], in experiment [3], in [8], in [9] and in [4] was “inactive” in each case. Further, the Potency entry in [6] was “inactive”.
For the compound `CCCCC(CC)COP(=O)(Oc1ccccc1)Oc1ccccc1` (stereo not given), the Potency entry in [1], in experiment [7], in [3], in experiment [8] and in experiment [4] was “inactive” throughout. In [9], the Potency was 27.3 µM (active).
`CCOP(O)OCC`: the Potency entry in experiment [2], in [7], in [3], in experiment [8] and in [9] was “inactive” throughout.
For the compound `CN(N=O)c1ccc([N+](=O)[O-])cc1`, the Potency entry in experiment [1], in experiment [3], in [8] and in [4] was “inactive” each time.
On to `COc1nn(CSP(=S)(OC)OC)c(=O)s1`, for which the Potency was 35.6 µM (active) in experiment [2] and 54.5 µM (active) in experiment [9]. Moreover, the Potency entry in experiment [7], in experiment [3] and in experiment [8] was “inactive” in each case.
In the case of `CCOc1ccc(C(C)(C)COCc2cccc(Oc3ccccc3)c2)cc1`, the Potency entry in experiment [1], in experiment [7], in experiment [3], in experiment [8] and in experiment [4] was “inactive” in each case. Further, in experiment [9], the Potency was 6.11 µM (active).
Regarding `COP(=S)(OC)Oc1cc(Cl)c(I)cc1Cl`, the Potency result in experiment [1], in [3] and in experiment [8] was “inactive” each time. Besides, the Potency in experiment [9] was 54.5 µM (active).
For the compound `C=CCN1CC[C@]23c4c5ccc(O)c4O[C@H]2C(=O)CC[C@@]3(O)[C@H]1C5`, the Potency result in experiment [1], in experiment [7], in [3], in [4], in experiment [5] and in experiment [6] was “inactive” throughout.
`CCOS(C)(=O)=O`: the Potency entry in experiment [1], in [7] and in [3] was “inactive” in each case.
For the compound `C/C(=C\c1ccccc1)[N+](=O)[O-]`, the Potency is 27.3 µM (active) in [1], 30.6 µM (active) in [3], 24.3 µM (active) in [8] and 30.6 µM (active) in experiment [5]. The Potency result in [9] and in experiment [6] was “inactive” each time.
For the compound `CCCCCC[N+](=O)[O-]`, the Potency entry in experiment [1], in experiment [3], in [8] and in [9] was “inactive” in each case.
